Most compounds without a hit are left out; they make up all but 3.5% or so of the library.
NS1 inh: influenza NS1 inhibition. Potency, µM (highest dose often 46.1 µM). AID 2326. hit rate 0.4% among 270,000; calls by dose curve; note: actives are rising curves; nearly all actives have a fitted effect of over 50% in size
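OD600 was taken as the measure of yeast growth restored by compound in an NS1-expressing S. cerevisiae strain. Cells had been washed out of glucose medium and diluted 1:100 into galactose -URA medium, pH 6.0.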
TbPYK inhibitor: inhibitors of Trypanosoma brucei pyruvate kinase | Q57TT1 | TbPYK enzyme, Kinase-Glo Plus ATP luminescence, 45 min | Potency, µM (highest dose often 76.8 µM), most hits filed as inhibitors | hit rate 0.12% among 410,000; note: nearly all actives have a fitted effect of over 50% in size
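ADP (130 uM final) triggers the TbPYK reaction after compound addition; incubation is 45 min at room temperature. Kinase-Glo Plus is then added and luminescence imaged. Normalized data are fitted to concentration-effect curves.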
Sm TGR inh: S. mansoni TGR enzyme inhibition; Q962Y6; purified TGR, DTNB reduction, TNB absorbance 405 nm; Potency, µM (doses to about 114 µM), usual class: inhibitors; hit rate 3% among 360,000; AID 485364; note: nearly all actives have a fitted effect of over 60% in size
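TGR 20 nM + NADPH 100 uM (dispensed conc.), cpd preinc 15 min RT; start with NADPH (500 uM addition) then DTNB (15 mM addition). Kinetic TNB absorbance, 405 nm filter. Four-parameter Hill fit across titration.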
LmPK inhibitor: inhibitors of Leishmania mexicana pyruvate kinase | purified LmPK, Kinase-Glo ATP luminescence, 1 h | Potency, µM (top dose mostly 57.5 µM), actives largely listed as inhibitors | hit rate 0.37% among 290,000 | AID 1721
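0.1 nM LmPK, 0.5 mM PEP, 0.1 mM ADP; 50 mM imidazole pH 7.2, 7 mM MgCl2, 50 mM KCl; 1 h RT. Kinase-Glo luminescence readout, normalized to no-enzyme (full inhibition) and uninhibited wells.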
RE007 growth inh: less growth of the S. pombe RE007 Vpr strain. AID 651644. S. pombe RE007 Vpr strain, BacTiter-Glo ATP luminescence, 24 h. Potency, µM (titrated, usually from 92.2 µM), usual class: inhibitors. hit rate 0.21% among 360,000; active = well fitted falling curve with a large enough effect; inconclusive = small, poorly fitted or top-dose-only effect; inactive = no such curve, though single readings can be large or run the other way; note: nearly all actives have a fitted effect of over 50% in size
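Fission yeast RE007 carrying one integrated HIV-1 vpr copy, seeded at OD 0.01 in PMG+AL medium with 23 nL pinned compound. Grown 24 h at 30 degrees; viability read by BacTiter-Glo luminescence after 5 min.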
FBPA Giardia inh: blocks Giardia fructose-bisphosphate aldolase activity; A8B2U2; purified Giardia FBPA; Potency, µM (titrated, usually from 59.6 µM), most hits filed as inhibitors; hit rate 0.71% among 290,000; AID 2451; note: nearly all actives have a fitted effect of over 55% in size
Target sequence (A8B2U2 whole entry, looked up): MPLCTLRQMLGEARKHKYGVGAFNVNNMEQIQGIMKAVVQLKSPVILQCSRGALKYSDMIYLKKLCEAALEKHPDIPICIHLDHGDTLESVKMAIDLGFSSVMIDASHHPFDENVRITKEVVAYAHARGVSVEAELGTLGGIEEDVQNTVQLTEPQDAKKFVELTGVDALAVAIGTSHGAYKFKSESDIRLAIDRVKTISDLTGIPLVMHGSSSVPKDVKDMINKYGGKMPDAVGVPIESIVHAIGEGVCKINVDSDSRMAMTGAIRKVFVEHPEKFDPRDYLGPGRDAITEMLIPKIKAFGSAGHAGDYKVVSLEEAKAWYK
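40 nM FBPA preincubated 10 min at RT with compound (up to 57.5 uM final), then substrate plus GAPDH/TPI/NAD/arsenate coupling and diaphorase/resazurin added. Fluorescence read after 20 min at RT, 525/598 nm.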
Numbers stand for hits; – = inactive; ? = inconclusive; · = no result given; [ ] = remark or other dose. Unless noted, calls come from the whole dose curve; as a rule, active = well fitted curve in the direction sought with a large enough effect; inconclusive = small, poorly fitted or top-dose-only effect, or another doubt; inactive = no such curve, though single readings can be large; an effect the other way counts as inactive or inconclusive.

SMILES	NS1 inh	TbPYK inhibitor	Sm TGR inh	LmPK inhibitor	RE007 growth inh	FBPA Giardia inh
Cc1ccc(-c2nc3c(c(=O)[nH]c(=O)n3Cc3ccccc3)n2C)o1	·	–	3.55µM	–	–	–
CCn1c2ccccc2c2n[nH]c(=S)nc21	–	–	–	–	–	–
O=C1CC(CC(=O)N/N=C/c2ccccc2[N+](=O)[O-])=NN1	6.3µM	–	–	–	–	–
Cc1ccc(-c2ccc(CCC(=O)O)n2-c2ccc(O)cc2)cc1	–	–	25µM	–	–	–
Cc1ccc(NC(=O)c2ccccc2)cc1	–	–	–	?	–	–
C=CCNC(=O)c1ccc(-c2ccc([N+](=O)[O-])cc2)o1	–	–	18µM	–	–	–
C=C1CC[C@@H]2[C@](C)(CO)[C@H](O)CC[C@@]2(C)[C@@H]1/C=C/C1=CCOC1=O	–	–	40µM	–	–	–
CCc1cccc(NC(=O)CN(C)S(=O)(=O)c2ccc3c(c2)CCCN3C(C)=O)c1	·	–	–	·	·	·
O=C(COc1ccc(S(=O)(=O)N2CCOCC2)cc1)N1CCOCC1	·	–	–	·	–	·
C#CCNC(=O)C1=C[C@H](c2ccc(C(F)(F)F)cc2)C[C@H](OCCCCO)O1	–	–	13µM	–	–	?
CCOc1cc(C(=O)N2CC(=O)Nc3ccc(F)cc3C2c2ccccc2)cc(OCC)c1OCC (stereo not given)	·	–	–	·	·	·
Cc1ccc(/C=C/C(=O)N2CCN(Cc3ccccc3)CC2)o1	–	–	14.1µM	–	–	–
COc1ccc(C(=O)NC(=S)Nc2cccnc2)cc1[N+](=O)[O-]	·	–	16µM	–	–	–
CCOc1ccc(C(=O)NCCc2sc3nc(-c4ccc(Cl)cc4)nn3c2C)cc1OCC	·	–	–	·	·	·
O=C(NC(=S)NCc1ccco1)c1ccc(Br)cc1	–	–	50.1µM	–	?	?
C=CCc1ccccc1OCCSc1nc(-c2ccccc2F)nc2cc(=O)[nH]n12	·	–	–	·	·	·
CCCOc1ccc(C(=O)CCNc2cccc(Cl)c2)cc1	·	–	?	–	–	–
Cc1ccc2oc(=O)n(CCCOc3ccccc3Cl)c2c1	·	–	–	·	·	·
Cc1ccc(C(=O)N2CCC(C(=O)c3ccc(Cl)cc3)CC2)cc1	–	–	–	–	–	–
COc1ccc(N(C(=O)CCl)C(C(=O)NCCc2ccccc2)c2cccs2)cc1Cl (stereo not given)	–	–	10µM	–	–	–
Cc1ccc(/C=C/C(=O)Nc2nccs2)o1	–	?	28µM	–	–	?
Cc1ccc(OCCOCCN2CCN(C)CC2)c([N+](=O)[O-])c1	–	–	–	–	–	?
CCC(=O)N1c2ccc(S(=O)(=O)CCC(=O)N3CCN(c4ccccc4F)CC3)cc2CC1C (stereo not given)	–	–	22µM	–	–	–
COc1ccc(C2CC(c3ccccc3)=NN2C(=O)COC(=O)c2cccnc2Cl)cc1 (stereo not given)	?	–	–	–	–	–
COc1ccccc1NC(=O)/C=C\c1ccco1	–	–	2.5µM	–	–	–
SMILES	NS1 inh	TbPYK inhibitor	Sm TGR inh	LmPK inhibitor	RE007 growth inh	FBPA Giardia inh
Fc1ccc(N=c2ssnc2Cl)c(F)c1	·	14µM	–	–	–	?
O=C1CC(Nc2ccc(N3CCOCC3)cc2)C(=O)N1CCc1ccccc1 (stereo not given)	–	–	–	–	?	–
COc1ccc(/C=C2/C(=O)NC(=O)N(Cc3ccco3)C2=O)cc1	–	·	·	–	·	–
CC(C)c1ccc(Nc2cc(C(=O)NCc3cccs3)c3ccccc3n2)cc1	·	–	–	·	·	·
CCOc1ccc(NC(=O)Cn2cc(S(=O)(=O)c3ccc(C)cc3)c(=O)c3cc(F)ccc32)cc1	·	–	–	·	·	·
COc1ccccc1/C=C/c1onc(C)c1S(=O)(=O)N1CCC(C(=O)N2CCC(C)CC2)CC1	·	–[15.4 µM]	–	·	·	·
Cc1ccc(-c2nc(CS(=O)CC(=O)N3CCC4(CC3)OCCO4)c(C)o2)cc1 (stereo not given)	–	·	45µM	–	·	–
C/C(=N/Nc1cc(-c2ccccc2)nc(-c2ccccc2)n1)c1ccc(O)cc1	–	–	–	–	–	–
N#Cc1c(-c2ccco2)cc(-c2ccccn2)nc1N	–	–	10µM	–	–	–
CCN1C=C(Cc2cccs2)C2=C(C1)C(c1cccs1)C(C#N)=C(N)O2 (stereo not given)	–	–	22µM	–	–	?
COc1ccc(C(=O)NCC2(N3CCN(C)CC3)CCCCC2)cc1	·	–	–	·	·	·
Cc1nc2ccccc2n1CCc1nc2c3ccccc3nc(SCc3ccccc3F)n2n1	·	–	–	·	·	·
Cc1cn(C)c(CC(=O)NCc2ccc(F)cc2)c1C(=O)O	·	–	–	·	·	·
Cc1ccc(N=N/C(=C\O)C(=O)c2ccncc2)cc1	–	–	–	–	20µM	–
Cc1cccc(NC(=S)NCC23C=CC(O2)C2C(=O)N(c4ccc(Cl)cc4)C(=O)C23)c1 (stereo not given)	–	–	3.2µM	–	3.5µM	–
CCOc1ccccc1NC(=S)Nc1ccc(S(N)(=O)=O)cc1	–	–	14.1µM	–	–	–
O=C(CCl)NCc1cc(-c2ccc(Cl)cc2)no1	·	–	31.6µM	–	–	–
O=C(CCl)N1c2ccccc2OCC1c1ccccc1 (stereo not given)	?	–	3.2µM	–	–	?
CCN(CC)C1CC(=O)N(c2cccc(C)c2)C1=O (stereo not given)	–	·	3.5µM	–	·	–
COc1ccc(C=NNc2nc3ccccc3s2)cc1	·	–	·	·	–	·
CCc1ccc(NC(=O)C(=O)NCCc2sc(-c3ccc(C)cc3)nc2C)cc1	·	–	–	·	·	·
COC(=O)c1ccsc1NC(=O)CCS(=O)(=O)c1ccccc1	–	–	10µM	–	–	·
CC(C)CC1C(C#N)=C(N)OC2=C1C(=O)CC(c1ccccc1)C2 (stereo not given)	·	–	–	–	–	–
O=c1cc(-c2ccccc2Cl)oc2cc(O)cc(O)c12	–	–	–	–	–	–
COc1cccc(-c2cncnc2NCCN2CCOCC2)c1	·	·	·	·	·	–
CCC(C)NC(=O)C1CCC(CNS(=O)(=O)c2ccc(Cl)cc2)CC1 (stereo not given)	·	–[15.4 µM]	–	·	·	·
O=C(O)/C=C/C(=O)Nc1ccccc1-c1ccccc1NC(=O)/C=C/C(=O)O	–	–	8.9µM	–	–	–
Cc1c(N/C=C/C(=O)c2cccs2)c(=O)n(-c2ccccc2)n1C	–	–	45µM	–	–	–

Screening data (PubChem BioAssay)
